From PubChem
DT40 TDP1 CPT – qHTS for Inhibitors of human tyrosyl-DNA phosphodiesterase 1 (TDP1): qHTS in cells in presence of CPT; chicken DT40 Tdp1-/-;hTDP1 cells + 20 nM CPT, ATP luminescence, 48 h; Potency, µM (doses to about 46.2 µM), for the others: top-dose activity change, negative = growth inhibition, actives largely listed as inhibitors; AID 686979, 2013; 420,000 compounds, 12% hits; note: potency is the fitted concentration of half-maximal effect; nearly all actives have a fitted effect of over 55% in size
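Cell growth measured by CellTiter-Glo luminescence after a minimum 48 h, 37 C compound exposure with 20 nM CPT in Tdp1-knockout DT40 cells stably expressing hTDP1, seeded 400/well; qHTS titration format.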
HT1080-NT tox – qHTS for induction of synthetic lethality in tumor cells producing 2HG: qHTS for the HT-1080-NT fibrosarcoma cell line; HT-1080-NT fibrosarcoma viability, CellTiter-Glo ATP luminescence, 48 h; Potency, µM (series often up to 46.1 µM), without a hit: at the highest dose activity, negative = less viability, actives largely listed as cytotoxic; 360,000 compounds, 1.6% hits;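 note: NT is the 2HG producing partner of a matched IDH1 knockdown line; potency is the fitted concentration of half-maximal effect; 0% = DMSO-treated cells and -100% = media-only wells without cells; nearly all actives have a fitted effect of over 55% in size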
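750 cells/well, RPMI + 5% FBS; 2 h settle, compound pin-transfer, 48 h at 37 degrees C. CellTiter-Glo 10 min RT, luminescence. Normalized to DMSO and media-only wells.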
ELG1 repair inh – qHTS screen for small molecules that inhibit ELG1-dependent DNA repair in human embryonic kidney (HEK293T) cells expressing luciferase-tagged ELG1; 330,000 compounds, 2.3% hits; HEK293T ELG1-luciferase reporter, luminescence, 16 h; DNA damage induced by 5-fluorouridine; Potency, µM (series often up to 46.1 µM), inactives show top-dose activity change, negative = inhibition, usual class: inhibitors; note: potency is the fitted concentration of half-maximal effect; nearly all actives have a fitted effect of over 55% in size
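In this reporter screen, reduction of luminescence relative to DMSO vehicle indicated activity. Compounds and 5-fluorouridine were added together to 2,000 cells per well, incubated for 16 hr at 37 °C, then developed with ONE-Glo.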
TDP1 cell noCPT – qHTS for Inhibitors of human tyrosyl-DNA phosphodiesterase 1 (TDP1): qHTS in cells in absence of CPT; DT40 Tdp1-/- hTDP1 cells, no CPT, ATP luminescence, 48 h; Potency, µM (top dose mostly 46.2 µM), for the others: at the top dose activity change, negative = growth inhibition, usual class: inhibitors; 420,000 compounds, 15% hits; note: potency is the fitted concentration of half-maximal effect; nearly all actives have a fitted effect of over 55% in size
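Seeded 400 DT40-hTDP1 cells/well (vehicle DMSO, no 20 nM CPT); pinned compounds; ≥48 hr at 37 °C; CellTiter-Glo luminescence as viability measure.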
HT1080 IDH1KD tx – qHTS for induction of synthetic lethality in tumor cells producing 2HG: qHTS for the HT-1080-IDH1KD cell line; HT-1080 IDH1 knockdown viability, ATP luminescence, 48 h; 360,000 compounds, 2% hits; Potency, µM (highest dose often 46.1 µM), for inactives: top-dose activity, negative = toxicity, hits mostly cytotoxic; AID 686971, 2013;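 note: potency is the fitted concentration of half-maximal effect; 0% = DMSO wells and -100% = cell-free medium wells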
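Using the IDH1-knockdown HT-1080 line run in the same batch and compound series as the NT line, viability after 48 h at 37 °C was determined by CellTiter-Glo luminescence and expressed as % activity.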
IL1B secr inh – qHTS for Inhibitors of Inflammasome Signaling: IL-1-beta AlphaLISA Primary Screen; THP-1 LPS/ATP IL-1B secretion, AlphaLISA, 16 h; active compounds read low; activity change, % at 57.5 µM; 360,000 compounds, 4.7% hits; AID 743279, 2014; in the data active = activity change below about -50%; inconclusive = mostly about -30% to -49%
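THP-1 cells pretreated 1 hr with compounds (up to 57.5 uM final), then stimulated with LPS (250 ng/mL final) plus ATP (1.25 mM final); secreted IL-1B measured by AlphaLISA after 16 hr, decreased signal indicating inhibition.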
An asterisk follows results filed as active; ? = inconclusive; / = no result shown; [ ] = dose if it differs, or a comment. The list is not random: actives were taken first. Their share in the collection is about 19%. Unless noted, calls come from the whole dose curve; as a rule, active = well fitted curve in the direction sought with a large enough effect; inconclusive = small, poorly fitted or top-dose-only effect, or another doubt; inactive = no such curve, though single readings can be large; an effect the other way counts as inactive or inconclusive. Unless noted, % is set by controls: 0 for no effect and ±100 for the full control effect.

SMILES | DT40 TDP1 CPT | HT1080-NT tox | ELG1 repair inh | TDP1 cell noCPT | HT1080 IDH1KD tx | IL1B secr inh
O=C(OCc1cn([C@H]2CN(CC3CCCCC3)[C@@H](c3ccc(Cl)cc3)C[C@@H]2O)nn1)c1ccccc1 | ? | ? | / | 16µM* | ? | -5
CCN(CC)c1ccc(S(=O)(=O)N2CCOCC2)cc1NC(=O)CN1CCN(Cc2ccccc2)CC1 | 16µM* | -7% | -22% | 15µM* | -1% | 0
CCOc1ccc(CCNC(=O)c2cnc3sc(N4CCC(C)CC4)nn3c2=O)cc1 | -28% | / | / | -25% | / | /
COc1ncnc2c1ncn2CCCNc1ccc(C)c(C)c1 | ? | 0% | / | 13µM* | 1% | -10
CC(=O)N1CCN(c2ccc(NC(=O)C(c3ccccc3)c3ccccc3)cc2)CC1 | -26% | -23% | -18% | -22% | -3% | -58*
O=C(Nc1ccccc1N1CCCCC1)C1=COCCO1 | ? | -17% | -12% | 12µM* | 0% | 34
Cc1cc(C)cc(Oc2nc(-c3ccccc3)cc(C)c2S(C)(=O)=O)c1 | ? | ? | ? | ? | ? | -8
CC(=O)N1CCCc2cc(S(=O)(=O)Nc3ccc(C)c(F)c3)ccc21 | ? | / | / | 16µM* | / | /
Cc1cc(C)c(O)c(N)c1 | / | / | 0% | / | / | /
COc1ccc(C2C(C(=O)c3cccs3)=C(O)C(=O)N2Cc2cccnc2)cc1OC (stereo not drawn) | 3% | 16% | ? | -3% | 16% | 27
CCC(C(=O)NCCCN(CC)CC)n1ncn2c(cc3occc32)c1=O (stereo not drawn) | 11% | / | / | -3% | / | /
COc1ccc(NC(=O)N2CCCC(c3nc(-c4ccc(OC)cc4)no3)C2)cc1 (stereo not drawn) | ? | -3% | -14% | ? | -24% | -54*
CN(C(=O)CSc1ncnc2ccccc12)C1CCCCC1 | -5% | 12% | ? | -15% | 13% | -89*
Cc1ccc(NC(=O)Cc2ccc(Cl)cc2)nc1 | 10% | -12% | / | 8% | 3% | -15
CCn1c(/C=C/c2c[nH]c3ccccc23)nc2ccccc2c1=O | ? | ? | ? | 3.3µM* | -17% | 35
COC(=O)c1cc(S(=O)(=O)NCc2cccc(Br)c2)c[nH]1 | -22% | -4% | 8% | 7% | 2% | -10
CCOc1ccc(NC(=O)NCCN2CCN(c3cccc(C)c3C)CC2)cc1 | 21µM* | 1% | ? | 21µM* | 2% | -3
CCCNC(=O)c1ccc(S(=O)(=O)c2ccc(OC)cc2)c([N+](=O)[O-])c1 | 5.2µM* | ? | ? | 4.1µM* | ? | -92*
Cc1c(C(=O)Nc2ccc(-n3c(C)nc4ccccc4c3=O)cc2)cccc1[N+](=O)[O-] | 13µM* | / | / | 7.3µM* | / | /
Cc1cccc(CNC(=O)C2CCC(=O)N(C3CCCCCC3)C2)c1 (stereo not drawn) | -21% | 4% | ? | 1% | 5% | 0
Cc1cccc(C)c1NC(=O)C1(C)CSCC(=O)N1Cc1cccc(C(F)(F)F)c1 (stereo not drawn) | ? | 8% | / | 26µM* | 1% | -19
Cc1ccc(NC(=O)c2cc3ccccc3o2)nc1 | 0% | -20% | ? | 5% | -16% | -96*
O=C(COC(=O)c1cc(=O)[nH]c2ccc(Br)cc12)c1ccccc1 | 1% | -10% | -10% | -14% | -13% | 30
CCOc1ccc(CCNc2ccc3nnc(-c4ccccc4)n3n2)cc1OCC | 16µM* | 16% | ? | ? | 6% | 31
COC(=O)CCC(=O)OC1(C)C(=O)C2=CN(CCCOC(C)C)C(c3ccc(OC)cc3)=CC2=C(Br)C1=O (stereo not drawn) | 18µM* | -3% | -1% | 16µM* | -11% | -1
SMILES | DT40 TDP1 CPT | HT1080-NT tox | ELG1 repair inh | TDP1 cell noCPT | HT1080 IDH1KD tx | IL1B secr inh
O=C(Nc1ccc2c(c1)OCO2)c1cc(C2CCCCN2C(=O)c2ccc3ccccc3c2)on1 (stereo not drawn) | 18µM* | -5% | / | 15µM* | 4% | -26
CCc1ccc(OC(C)C(=O)Nc2ccc(S(=O)(=O)Nc3nccs3)cc2)cc1 (stereo not drawn) | -2% | -11% | -11% | 16% | -4% | 9
COc1cccc(CNc2nc3cc(C(C)=C(C)C)sc3c(=O)n2C)c1 | 18µM* | -21% | / | ? | ? | -5
Cc1ccccc1-c1nc(NCCN(C)C)nc2ccsc12 | -21% | ? | / | ? | 8% | -22
CCCCNC(=O)C1(C)CCN1C(=O)c1ccc2c(c1)C(C)(C)CCC2(C)C (stereo not drawn) | 21µM* | 19% | / | 13µM* | -4% | 47
COc1ccc(-c2c(C)nn3c(N)c(-c4ccccc4)cnc23)cc1OC | 5.8µM* | -9% | -16% | 6.5µM* | -17% | ?
COC(=O)c1c(C)[nH]c(O)c1C=Nc1ccc(Oc2ccccc2)cc1 | -24% | -6% | ? | ? | ? | -15
Cc1nn(CC(=O)N2CCC(C(N)=O)CC2)c(=O)c2nn(-c3ccccc3)c(C)c12 | -5% | -1% | ? | 26% | 8% | 36
O=C(NC12CC3CC(CC(C3)C1)C2)C12CC3CC(C1)CC(n1cnc(Cl)n1)(C3)C2 | 21µM* | 14% | 0% | 16µM* | 13% | 31
Cc1ccccc1NC(=O)CSc1nc2ccc(NC(=O)c3cccs3)cc2s1 | ? | / | / | 21µM* | / | /
COc1ccccc1NC(=O)C(C)OC(=O)C1COc2ccccc2O1 (stereo not drawn) | -7% | -2% | 0% | 2% | -3% | 0
O=C1c2cccc(NCCCNCCO)c2C(=O)c2cccc(NCCCNCCO)c21 | 5.8µM* | ? | / | 5.8µM* | 16µM* | -103*
CCOC(=O)N1CCN(C(=O)CCN2C(=O)/C(=C\c3ccc(OC)c(OC)c3)SC2=S)CC1 | -1% | -1% | / | -6% | 1% | -3
Cc1nc2ccccc2c(=O)n1-c1cccc(NS(=O)(=O)c2ccccc2)c1 | -25% | 0% | -14% | -35% | 3% | -11
CC(C)(C)OC(=O)NS(=O)(=O)NOCc1ccccc1 | ? | / | / | 5% | / | /
O=C(Nc1ccc(C(=O)N2CCCC2)cc1)C1CCC1 | 6% | -2% | / | -8% | 4% | 59
CCSc1nnc2c(n1)OC(c1ccc(OC)cc1OC)N(C(C)=O)c1ccccc1-2 (stereo not drawn) | -28% | / | / | ? | / | /
O=C(Nc1nnc(SCc2ccc(F)cc2)s1)c1cccnc1Cl | 0% | -2% | -1% | -18% | 0% | 7
